Data published in PubChem BioAssay (EPA / NIEHS).
Activity calls are given as the source filed them. Rule for the calls: active = hit-call score of the fitted dose curve at least 0.9, where 1 is the maximum; inactive = score below 0.9.

The compounds below were run on CD69, CD69 (gene 969) (assay: BSK_SAg_CD69: BioMAP Diversity Plus: SAg Assay for CD69 Biomarker Activity (AID 2283089)). Settings: primary human HUVEC with PBMC; actives raise or lower the signal.
Description: BSK_SAg is a cell-based, multiplexed-readout assay that uses umbilical vein endothelium and peripheral blood mononuclear cells, a human vascular primary cell co-culture, with measurements taken at 24 hours after chemical dosing in a 96-well plate.BSK_SAg_CD69 is one of 10 assay component(s) measured or calculated from the BSK_SAg assay. It is designed to make measurements of enzyme-linked immunosorbent assay, a form of binding reporter, as detected with fluorescence intensity signals by Enzyme-linked immunosorbent assay technology.Data from the assay component BSK_SAg_CD69 was analyzed into 1 assay endpoint. This assay endpoint, BSK_SAg_CD69, was analyzed with bidirectional fitting relative to DMSO as the negative control and baseline of activity. Using a type of binding reporter, gain or loss-of-signal activity can be used to understand changes in the signaling as they relate to the gene CD69. Furthermore, this assay endpoint can be referred to as a primary readout, because this assay has produced multiple assay endpoints where this one serves a signaling function. To generalize the intended target to other relatable targets, this assay endpoint is annotated to the cytokine intended target family, where the subfamily is inflammatory factor.
The levels of cell surface (or secreted, indicated by the prefix "s") biomarker endpoints were measured by ELISA. Overt cytotoxicity to cells in confluent adherent cultures (all systems other than the BT system) was assessed by measuring total protein levels using sulforhodamine B (SRB) staining in parallel cultures at the time of biomarker measurements, indicated as SRB endpoints. For proliferation assays for adherent cell types, individual cell types are cultured at sub-confluence and relative cell numbers quantified by SRB staining at time points optimized for each system (48 h: 3C and CASM3C systems; 72 h: BT and HDF3CGF systems; 96 h: SAg system). SRB was performed by staining cells with 0.1% SRB after fixation with 10% TCA and reading wells at 560 nm.Viability and proliferation of PBMC (T cells) was quantified by Alamar Blue reduction for the SAg and BT systems. For PBMC viability (referred to as PBMC Cytotoxicity within the assay endpoint names), cells were plated (75,000/well in a 96-well plate) and then chemical samples added for 1 h before addition of activators, SEB and TSST-1 (20 ng/mL final concentration each). Cells were incubated for 90 h. Then, Alamar Blue (20 uL/well) (Invitrogen, Cat DAL1100) was added for 6 h, and the plates were read with a fluorescence microplate reader at 546/580 nm (excitation/emission). For PBMC proliferation, cells were plated and activated as above but incubated for only 16 h prior to addition of Alamar Blue. Plates were read after 6 h.

outcome, inactive:
Oc1ccc2c(c1)-c1ccccc1C2, O=C1CCC(N2C(=O)c3ccccc3C2=O)C(=O)N1 (stereo not given), CC(C)CCCCCCOC(=O)c1ccc(C(=O)OCCCCCCC(C)C)c(C(=O)OCCCCCCC(C)C)c1, CCCC(=O)OCC, O=C1OC(=O)C2C3C=CC(C3)C12 (stereo not given), COC(=O)c1c(Cl)c(Cl)c(C(=O)OC)c(Cl)c1Cl, Cc1ccc(N)cc1O, C1N2CN3CN1CN(C2)C3, C1=CCCC=CCCC=CCC1, Nc1nc2ncc(CNc3ccc(C(=O)N[C@@H](CCC(=O)O)C(=O)O)cc3)nc2c(=O)[nH]1, CC(C)=CCCC(C)=CC=O, CCOCCOCCOCCO, O=P(OC(CCl)CCl)(OC(CCl)CCl)OC(CCl)CCl, CC(C)CC(C)(O)C#CC(C)(O)CC(C)C (stereo not given), COC(=O)CC(=O)OC, C[C@](N)(Cc1ccc(O)c(O)c1)C(=O)O, Cc1ccc(C)c(O)c1, CC(=O)OC[C@H]1O[C@@](COC(C)=O)(O[C@H]2O[C@H](COC(C)=O)[C@@H](OC(C)=O)[C@H](OC(C)=O)[C@H]2OC(C)=O)[C@@H](OC(C)=O)[C@@H]1OC(C)=O, CCn1nc(Cc2ccccc2)cc1C1CCN(C[C@H]2C[C@H](N(C)[C@@H](C(=O)O)C(C)C)C[C@@H]2c2cccc(F)c2)CC1, O=C(NS(=O)(=O)/C=C/c1ccccc1)c1ccc(F)cc1Cl, CCOCCO, COCCOCCOCCOC, CCNc1ccccc1, CC[C@H]1OC(=O)[C@H](C)[C@@H](O[C@H]2C[C@@](C)(OC)[C@@H](O)[C@H](C)O2)[C@H](C)[C@@H](O[C@@H]2O[C@H](C)C[C@H](N(C)C)[C@H]2O)[C@](C)(O)C[C@@H](C)C(=O)[C@H](C)[C@@H](O)[C@]1(C)O, O=C(O)c1cccc(Oc2ccccc2)c1, COC(=O)c1ccccc1O, CCOC(=O)CC(CC(=O)OCC)(OC(C)=O)C(=O)OCC, Cn1cnc([N+](=O)[O-])c1Sc1ncnc2nc[nH]c12, CC[C@H]1CC[C@H](NCc2cc3c(cc2OC)[C@H]2C[C@H]2C(=O)N3C)[C@H](c2ccccc2)N1, CCCCCCCCO, Cn1c(=O)cc(Oc2ccc(F)cc2F)c2cnc(NCC(C)(C)O)nc21

AC50, active:
O=C(OC[C@H]1O[C@@H](OC(=O)c2cc(O)c(O)c(OC(=O)c3cc(O)c(O)c(O)c3)c2)[C@H](OC(=O)c2cc(O)c(O)c(OC(=O)c3cc(O)c(O)c(O)c3)c2)[C@@H](OC(=O)c2cc(O)c(O)c(OC(=O)c3cc(O)c(O)c(O)c3)c2)[C@@H]1OC(=O)c1cc(O)c(O)c(OC(=O)c2cc(O)c(O)c(O)c2)c1)c1cc(O)c(O)c(OC(=O)c2cc(O)c(O)c(O)c2)c1 6.1 µM, O=c1n(CC2CO2)c(=O)n(CC2CO2)c(=O)n1CC1CO1 (stereo not given) 20 µM, CC[C@H](C)C(=O)O[C@H]1C[C@@H](C)C=C2C=C[C@H](C)[C@H](CC[C@@H]3C[C@@H](O)CC(=O)O3)[C@H]21 13.8 µM, Clc1nc(Cl)c(Cl)c(Cl)c1Cl 26.3 µM, CCOC(=O)c1ccc(C2CCC(NC[C@H](O)COc3ccc(O)c(NS(C)(=O)=O)c3)CC2)cc1 (stereo not given in full) 29.8 µM, Nc1ccc(Nc2ccccc2)cc1 3.97 µM, O=C(CCCCCCCCc1cccnc1)N1CCC(C=C(c2ccccc2)c2ccccc2)CC1 8.49 µM, COc1cccc(-c2ccc(/C=C\CN3CCCCCC3)cc2Cl)c1 30.4 µM, CCOC(=O)COc1ccc2c(c1)CC(NCC(O)c1cccc(Cl)c1)CC2 (stereo not given) 18.3 µM
